Assay outcomes from PubChem.
This is a sample that favours compounds with a hit; in the whole collection about 3.4% have one here.
GPR151 activ = activators of human GPR151; 650,000 compounds, 1% hits; PathHunter beta-arrestin GPR151 cells, luminescence; Q8TDV0; AID 1508602; activation, % at 11.2 µM; in the data active = activation above about 4.9%
Target sequence (Q8TDV0 whole entry, looked up): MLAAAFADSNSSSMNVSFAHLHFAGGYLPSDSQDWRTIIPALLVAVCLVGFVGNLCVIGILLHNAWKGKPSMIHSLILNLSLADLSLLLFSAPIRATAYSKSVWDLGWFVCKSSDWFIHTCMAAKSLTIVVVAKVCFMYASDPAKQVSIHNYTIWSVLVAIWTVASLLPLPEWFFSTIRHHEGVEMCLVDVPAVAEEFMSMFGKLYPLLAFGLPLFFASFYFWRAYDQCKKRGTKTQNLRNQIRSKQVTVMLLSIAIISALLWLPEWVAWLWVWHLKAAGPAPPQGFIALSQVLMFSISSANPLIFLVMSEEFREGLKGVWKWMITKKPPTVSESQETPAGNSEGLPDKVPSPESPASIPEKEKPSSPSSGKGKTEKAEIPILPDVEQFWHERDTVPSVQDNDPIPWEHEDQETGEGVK
TEAD-YAP inh = TEAD-YAP interaction inhibition; HEK-TIYL cells, TEAD-Gal4/YAP UAS-luciferase luminescence; inhibition, % at 9.12 µM; 640,000 compounds, 1.4% hits; AID 1259422; in the data active = inhibition above about 32%
MITF inh = inhibitors of human MITF; AID 1259374; inhibition, % at 2.6 µM; O75030; 650,000 compounds, 0.91% hits; AlphaScreen MITF homodimerization, bead proximity signal; in the data active = inhibition above about 50%
FBW7 activator = human FBW7 E3 ligase activation, primary screen. Q969H0. AlphaScreen FBW7–phospho-cyclin E peptide binding, activator screen. normalized activity (activation), % at 26.1 µM. 650,000 compounds, 0.13% hits. AID 1259310; in the data active = normalized activity above about 1.9%;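 note: purified mutant Fbw7 with reduced substrate affinity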
Large screens that a line does not name were inactive.

CCOc1ccccc1NC(=O)c1cc(OCC)c(OCC)c(OCC)c1	none
CN(C1CCCCC1)S(=O)(=O)c1ccc(NC(=O)c2ccc(F)cc2)cc1	none
Oc1c(CN2CCN(Cc3ccc4cccnc4c3O)CC2)ccc2cccnc12	TEAD-YAP inh 38, MITF inh 114
CCn1c(O)c(N=NC(=O)c2ccc(C)nc2)c2ccccc21	none
CCOC(=O)c1c(NC(=O)/C=C/C(N)=O)sc2c1CCCC2	TEAD-YAP inh 43
Cc1ccccc1Cn1nc(C)c(NC(=O)c2cc(C3CC3)on2)c1C	FBW7 activator 2.1
O=C(C1CC1)N1CCc2cc(Br)cc(S(=O)(=O)Nc3ccccc3F)c21	TEAD-YAP inh 45
Cc1ncn(-c2ccc(Nc3nccc(Nc4cccc(N5CCOCC5)c4)n3)cc2)n1	TEAD-YAP inh 63
Cc1ccccc1CN1CCN2C(=O)[C@@H]3CCCN3C(=O)[C@H]2C1	TEAD-YAP inh 46
Oc1ccccc1C(Nc1ncccn1)c1ccc2cccnc2c1O (centres undefined)	TEAD-YAP inh 33.5
O=C(N/N=C/c1cccc(Br)c1)c1cc(-c2ccco2)[nH]n1	none
O=S(=O)(Nc1ccc(-c2cn3ccsc3n2)cc1)c1ccc(Cl)s1	none
C(=N\N1CCN(Cc2cccc3ccccc23)CC1)/c1ccncc1	none
Cc1cc(/C=N/Nc2nc(N)ncc2[N+](=O)[O-])c(C)n1-c1ccccc1F	TEAD-YAP inh 63.1
CC(Oc1ccccc1)C(=O)Nc1ccc(-c2cn3ccccc3n2)cc1 (centres undefined)	none
CN1CC[C@H](Oc2ccnc(C(=O)Nc3ccc4[nH]ncc4c3)c2)C1	none
O=C(Nc1ccc(I)cc1)C(=O)C1C(=O)Nc2ccccc21 (centres undefined)	none
Cc1nc2sc(-c3ccccc3)cc2c(=O)[nH]1	TEAD-YAP inh 66
COc1ccccc1/C=N/Nc1nc(-c2ccccc2)cc(=O)[nH]1	TEAD-YAP inh 50
O=C(NC1CCCC1)c1ccc2nc(-c3ccccc3)c(-c3ccccc3)nc2c1	none
N#CCOC(=O)/C=C/c1ccc(Cl)cc1Cl	none
c1ccc2c(c1)CCN(c1nc(NC3CC3)c3ncn(-c4ccsc4)c3n1)C2	none
c1cc(-c2ccc3cnc(Nc4ccc(-n5cnc(N6CCOCC6)n5)cc4)nc3c2)[nH]n1	FBW7 activator 13
Cc1ccc(C(=O)c2cc([N+](=O)[O-])ccc2N2CCN(C)CC2)cc1	TEAD-YAP inh 51
Cc1ccc(/C=C2/SC(=O)NC2=S)o1	MITF inh 76
Cc1cc2nc(-c3ccc[nH]c3=O)[nH]c2cc1C	TEAD-YAP inh 86
CCC(=O)N1CCc2cc(S(=O)(=O)Nc3ccc(Br)cc3C)ccc21	none
Cc1ccc(C(=O)N2CCN(Cc3ccc4c(c3)OCO4)CC2)cc1	none
Cc1cc2c(cc1C)CN(c1cccc(C(=O)O)c1)C2	TEAD-YAP inh 34.3
N#Cc1ccsc1NC(=O)c1cccc(Cl)c1Cl	none
Cc1ccc(S(=O)(=O)N2CCCC2CNC(=O)C(=O)NC2CCCCCC2)cc1 (centres undefined)	none
Cc1nc(-c2cccc(NC(=O)c3ccn(C(C)C)n3)c2)cs1	none
CCOc1ccccc1C(=O)Nc1cc(C)nn1-c1nc2ccccc2[nH]1	TEAD-YAP inh 54
Oc1ccc(-c2cnc3ccc(NCc4ccc(F)cc4)nn23)cc1	TEAD-YAP inh 40
O=C(NC(Nc1cccnc1Cl)(C(F)(F)F)C(F)(F)F)c1ccccc1	none
COc1ccc(CCNC(=O)COc2ccc(Br)cc2C)cc1OC	none
CCN1CCN(Cc2ccc(NC(=O)Nc3ccccc3)cc2)CC1	TEAD-YAP inh 52
COc1cc(C(=O)NC2CCCC2)cc(OC)c1OC	none
Cc1cccc(NC(=O)c2c(Cl)nc(Cl)c(Cl)c2Cl)c1C	TEAD-YAP inh 36
COc1ccc(OC)c(C2/C(=C(\O)c3ccc(C)cc3)C(=O)C(=O)N2c2nc3ccccc3s2)c1 (centres undefined)	none
CCN(CC)S(=O)(=O)c1cccc(C(=O)N/N=C/c2ccc(O)c(O)c2O)c1	MITF inh 61
COc1cc(C(=O)N/N=C2/CCCc3ccccc32)cc(OC)c1OC	TEAD-YAP inh 59.8
Clc1cccc2nnc(-c3cccc(I)c3)n12	none
CN1/C(=C/c2cc[n+](C)cc2)Sc2ccccc21	none
O=C(CN1CCOCC1)Nc1sc2c(c1C(=O)c1ccccc1)CCCC2	none
O=C1c2c(Cl)c(Cl)c(Cl)c(Cl)c2C(=O)N1c1ccc2nc(/C=C/c3ccccc3)[nH]c2c1	none
Cc1ccc(-c2cc(-c3ccccc3)no2)c(O)c1	TEAD-YAP inh 52
CCOc1cc(/C=C2\N=C(c3cccc(C)c3)OC2=O)ccc1OC(C)=O	none
O=C(COc1ccccc1)N/N=C\c1ccc(O)cc1	FBW7 activator 2.1
Cc1noc(-c2ccc(NC(=O)c3cccnc3)cc2)n1	TEAD-YAP inh 43
CC(C)C(OC(=O)C1=Cc2ccccc2OC1)C(=O)NC(C)(C)C (centres undefined)	none
Cc1cccc(NCC(O)Cn2c(C)c(C)c3ccccc32)c1C (centres undefined)	MITF inh 51
COC(=O)c1ccc(N2N=C(C)/C(=C/c3ccc(OCc4ccc(Cl)cc4)c(OC)c3)C2=O)cc1	FBW7 activator 2.0
Nc1c(C(=O)c2ccccc2)sc2nc(-c3cccs3)cc(-c3cccs3)c12	none
O=C(CSc1nnc2c(n1)[nH]c1ccccc12)Nc1ccc(Cl)cn1	TEAD-YAP inh 57
Cc1ccc(CN(C)C(=O)CC2C(=O)NCCN2C)cc1 (centres undefined)	none
COC(=O)c1cnn2c(C)c(Cc3ccc(F)cc3)c(C)nc12	TEAD-YAP inh 36
O=C1CCCC2=C1C(c1ccc(Br)cc1)NC(=S)N2 (centres undefined)	none
Cc1csc(SCC(=O)c2cc(C)n(Cc3cccs3)c2C)n1	TEAD-YAP inh 59.2
O=C(COc1ccc(Br)cc1Cl)Nc1nccs1	TEAD-YAP inh 92
CCc1cccc(NC(=O)CN(C2=NC3CS(=O)(=O)CC3S2)c2ccccc2F)c1 (centres undefined)	none
COc1ccc(-c2cc(C(=O)N3C(C)CCCC3C)[nH]n2)cc1 (centres undefined)	none
CC(=O)N(C1=C(N2CCCCC2)C(=O)c2ccccc2C1=O)c1cccc(Cl)c1	MITF inh 56.2
COc1ccc(CN2CCC(O)CC2)c(OC)c1	none
COc1ccc(C(=O)Nn2c(SCC(=O)NCC3CCCO3)nc3ccccc3c2=O)cc1 (centres undefined)	TEAD-YAP inh 84
CC(C)N(CCNc1nc(N2CCOCC2)nc2c1ncn2-c1ccccc1)C(C)C	none
Cc1cc(Cl)ccc1OCCn1cncn1	none
